{
  "source": "PubChem BioAssay (NCATS)",
  "note": "Inconclusive results are not listed. Entries that show only a call come without a potency. Calls of active or inactive are those of the source. Calls follow the shape of the dose curve; as a rule, active = well fitted inhibition curve with a large enough effect; inconclusive = small, poorly fitted or top-dose-only effect; inactive = flat fitted curve, though single readings scatter.",
  "data": [
    {"molecular_target": "Calcium and integrin-binding protein 1 (Homo sapiens) (UniProt Q99828)", "sequence (Q99828 whole entry, looked up)": "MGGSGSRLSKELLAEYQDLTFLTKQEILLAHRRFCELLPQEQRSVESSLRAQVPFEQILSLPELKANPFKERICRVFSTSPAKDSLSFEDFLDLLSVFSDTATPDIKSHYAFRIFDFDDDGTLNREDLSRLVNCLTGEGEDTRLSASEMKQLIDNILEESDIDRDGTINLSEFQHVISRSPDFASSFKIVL", "assay": "Primary qHTS for Identification of Calcium Integrin Binding Protein 1 (CIB1) Competitor (AID 1508620);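 also: GST tagged CIB1 binding a fluorescein labelled alphaIIb integrin peptide tracer; top concentration of the series differs between compounds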", "settings": "CIB1-GST / FITC-alphaIIb peptide fluorescence polarization; series mostly up to 114 µM", "in_short": "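Fluorescence polarization competition: CIB1-GST (1 uM final) preincubated with compound 15 min at room temperature, then FITC-labeled alphaIIb peptide (100 nM final) added for another 15 min. Polarization read at Ex 480/Em 540.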", "values": [
      {"smiles": "C=C1C(=O)O[C@@H]2[C@H]1CC[C@H](C)C(CCC(=O)O)C2(C)O", "note": "(stereo partly drawn)", "Potency": "inactive"},
      {"smiles": "Cc1ccccc1C(C(=O)NC1CCCCC1)N(C(=O)Cn1cnc2ccccc21)c1cccc(F)c1", "note": "(stereo not drawn)", "Potency": "inactive"},
      {"smiles": "C=C[C@@]1(C)C=C2C(=O)C(O)=C3[C@](C)(C(=O)O)CC[C@@H]4C[C@]34[C@]2(O)C(=O)C1", "Potency": "inactive"},
      {"smiles": "CCCCOC(=O)NS(=O)(=O)c1sc(CC(C)C)cc1-c1ccc(Cn2ccnc2)cc1", "Potency": "inactive"},
      {"smiles": "CC1(CO)CC2C(O)C3=C(CC(C)(O)C2C1)C(=O)OC3", "note": "(stereo not drawn)", "Potency": "inactive"},
      {"smiles": "C=C1C(=O)OC2/C=C(\\COC(C)=O)CC/C=C(\\C=O)CC(OC(=O)C(C)CC)C12", "note": "(stereo not drawn)", "Potency": "inactive"},
      {"smiles": "C=C1[C@H]2CC[C@H](C(=O)O)[C@@]23CC[C@H](C3)C1(C)C", "Potency": "inactive"},
      {"smiles": "Cc1[nH]c2ccc(F)cc2c1-c1nc2c3cccnc3c3ncccc3c2[nH]1", "Potency": "inactive"},
      {"smiles": "O=c1cc(NCCCN[C@@H]2CCOc3c(Br)cc(Br)cc32)[nH]c2ccsc12", "Potency": "inactive"},
      {"smiles": "Cc1c(F)ccc(C(=O)Nc2cc([N+](=O)[O-])ccc2N2CCN(C)CC2)c1Cl", "Potency": "inactive"},
      {"smiles": "C=C1C(=O)OC[C@@H]1C/C=C(\\C)CC1CC(C)C(=O)O1", "note": "(stereo partly drawn)", "Potency": "inactive"},
      {"smiles": "O=C(Nc1ccn(Cc2ccc(O)cc2C(F)(F)F)n1)c1c(F)cccc1F", "Potency": "inactive"},
      {"smiles": "CC(C)CCNC(=O)c1ccc2c(c1)nc(Nc1n[nH]c3ccc(-c4ccccc4OC(F)(F)F)cc13)n2C1CCC(O)CC1", "note": "(stereo not drawn)", "Potency": "inactive"}
    ]}
  ]
}
